{"source": "PubChem BioAssay AID624417", "about": "(National Center for Advancing Translational Sciences (NCATS), 2012)", "note": "The campaign covered roughly 410,000 compounds. About 6,400 (1.6%) were called active. Inconclusive results (about 20%) are left out. Calls come from the whole dose curve; as a rule, active = well fitted inhibition curve with a large enough effect; inconclusive = small, poorly fitted or top-dose-only effect; inactive = no such curve, though single readings can be large or run the other way. The list comes from a sample in which actives are over-represented; it also holds similar structures and randomly drawn compounds. % is set by controls: 0 for no effect and ±100 for the full control effect; potency is the fitted concentration of half-maximal effect.", "data": [{"target": "Glucagon-like peptide 1 receptor (Homo sapiens) (UniProt P43220)", "sequence (P43220 whole entry, looked up)": "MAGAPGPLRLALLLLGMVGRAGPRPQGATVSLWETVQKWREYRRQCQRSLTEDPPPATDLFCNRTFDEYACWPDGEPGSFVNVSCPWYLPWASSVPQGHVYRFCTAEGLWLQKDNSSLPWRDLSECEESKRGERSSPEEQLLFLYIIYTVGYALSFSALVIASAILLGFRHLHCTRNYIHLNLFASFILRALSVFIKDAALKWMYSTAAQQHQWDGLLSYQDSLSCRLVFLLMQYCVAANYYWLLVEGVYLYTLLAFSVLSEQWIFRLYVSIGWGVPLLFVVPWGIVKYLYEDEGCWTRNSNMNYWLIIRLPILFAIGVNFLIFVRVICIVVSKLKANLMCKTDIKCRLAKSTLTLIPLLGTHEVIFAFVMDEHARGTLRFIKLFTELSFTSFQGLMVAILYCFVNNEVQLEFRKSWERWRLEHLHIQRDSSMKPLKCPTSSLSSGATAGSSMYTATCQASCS", "assay": "qHTS of GLP-1 Receptor Inverse Agonists (Inhibition Mode); note: nearly all actives have a fitted effect of over 55% in size", "settings": "HEK293 GLP-1R CRE-luciferase, luminescence, 24 h, GLP-1R form is constitutively active; series mostly up to 38.3 µM; activity change, negative = inhibition: at the top concentration", "summary_of_the_method": "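Using stably transfected HEK293 (constitutively active GLP-1R, cAMP-luciferase reporter), compounds were incubated 24 hr and luciferase measured by luminescence.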", "values": [{"smiles": "COc1ccc(C2CC(c3cccc(OC)c3)=NN2c2ccc(S(N)(=O)=O)cc2)cc1", "note": "(centres undefined)", "activity change, negative = inhibition": "27.5% (inactive)"}, {"smiles": "Cc1cccc(C)c1NC(=O)COC(=O)c1c(C)nn(-c2ccccc2)c1C", "activity change, negative = inhibition": "-11% (inactive)"}, {"smiles": "N#CCSc1ccccc1NC(=O)CN1C(=O)NC(CCc2ccccc2)C1=O", "note": "(centres undefined)", "activity change, negative = inhibition": "4.84% (inactive)"}, {"smiles": "CN(C(=O)CC(NC(=O)c1ccccc1)(c1ccccc1)c1ccccc1)c1ccccc1", "Potency": "12.6 µM (active)"}, {"smiles": "Cc1cccc(-c2noc(-c3ccc(F)cc3)n2)c1", "activity change, negative = inhibition": "1.87% (inactive)"}, {"smiles": "Cc1ccc(C)c(OCC(=O)NNC(=O)C2CCC2)c1", "activity change, negative = inhibition": "-20.6% (inactive)"}, {"smiles": "COc1ccc(-c2cn3ccc(C)cc3n2)cc1", "Potency": "6.31 µM (active)"}, {"smiles": "Cc1ccc(S(=O)(=O)N2C[C@H]3C(=O)C[C@@H](c4cccc5ccccc45)N(S(=O)(=O)c4ccc(C)cc4)[C@H]3C[C@H]2c2ccc(Cl)cc2)cc1", "activity change, negative = inhibition": "-11.8% (inactive)"}, {"smiles": "Cc1ccc(Cn2cc(CN3CC(N4CCN(C)CC4)CS3(=O)=O)nn2)cc1", "note": "(centres undefined)", "activity change, negative = inhibition": "23.4% (inactive)"}, {"smiles": "Cc1ccccc1OS(=O)(=O)c1cccc([N+](=O)[O-])c1", "activity change, negative = inhibition": "-32.3% (inactive)"}, {"smiles": "CN(C)C1CN(Cc2cn(Cc3ccccc3)nn2)S(=O)(=O)C1", "note": "(centres undefined)", "activity change, negative = inhibition": "8.92% (inactive)"}, {"smiles": "Cc1cc(Cl)ccc1OCC(=O)N(Cc1ccc(N(C)C)cc1)C1CCS(=O)(=O)C1", "note": "(centres undefined)", "activity change, negative = inhibition": "-15.3% (inactive)"}, {"smiles": "O=C(CCN1CCCCC1)Nc1ccc(F)c(F)c1", "activity change, negative = inhibition": "0.244% (inactive)"}, {"smiles": "CC1=NN(c2cccc(Cl)c2)C(=O)C12CC(C)=C(C)CS2", "note": "(centres undefined)", "Potency": "10 µM (active)"}, {"smiles": "COc1ccc([C@H]2N[C@]3(CCCN(CC4CCCCC4)C3=O)[C@H]3C(=O)N(C)C(=O)[C@@H]23)cc1", "activity change, negative = inhibition": "-0.512% (inactive)"}, {"smiles": "Cc1sc2ncnc(N3CCC(C(=O)Nc4nc5ccc(Cl)cc5s4)CC3)c2c1C", "activity change, negative = inhibition": "12.3% (inactive)"}, {"smiles": "Clc1ccccc1Nc1nc(NCc2cccs2)nc2ccsc12", "activity change, negative = inhibition": "25.6% (inactive)"}, {"smiles": "CCN(CC)CCNC(=O)c1sc2ncn(CC(=O)Nc3ccc(C)c(Cl)c3)c(=O)c2c1C", "Potency": "11.2 µM (active)"}, {"smiles": "COc1cc2nnn(-c3ccncc3)c2cc1OC", "activity change, negative = inhibition": "25.3% (inactive)"}, {"smiles": "Cc1ccc(-c2noc(CSc3nnc(-c4ccc(Cl)cc4)n3C)n2)cc1", "activity change, negative = inhibition": "12.7% (inactive)"}, {"smiles": "CCOc1ccc(S(=O)(=O)NCCC(=O)NNC(=O)c2ccc(F)cc2)cc1", "activity change, negative = inhibition": "-3.11% (inactive)"}, {"smiles": "CC(C)CC1C(=O)N(Cc2cn(Cc3ccco3)nn2)CCS(=O)(=O)N1Cc1ccc(-c2ccc(Cl)c(Cl)c2)cc1", "note": "(centres undefined)", "Potency": "10 µM (active)"}, {"smiles": "Cc1ccc(S(=O)(=O)NCCC(=O)Nc2ccc(C)c(Cl)c2)cc1C", "Potency": "7.08 µM (active)"}, {"smiles": "Oc1cccc(/C=N/Nc2ccc(Cl)nn2)c1O", "Potency": "1.12 µM (active)"}, {"smiles": "C[C@@H]1CN([C@H](C)CO)C(=O)CCCn2cc(nn2)CO[C@H]1CN(C)S(=O)(=O)c1ccc(Oc2ccccc2)nc1", "activity change, negative = inhibition": "3.37% (inactive)"}, {"smiles": "O=[N+]([O-])c1ccc(CN2CC(N3CC=CC3)CS2(=O)=O)cc1", "note": "(centres undefined)", "activity change, negative = inhibition": "32.5% (inactive)"}, {"smiles": "O=C(C1CCN(S(=O)(=O)c2cccs2)CC1)N1CCCCCC1", "activity change, negative = inhibition": "0% (inactive)"}, {"smiles": "CCCNC(=O)C1(C)CCN1C(=O)Cc1ccc(-c2ccccc2)cc1", "note": "(centres undefined)", "activity change, negative = inhibition": "-12.2% (inactive)"}, {"smiles": "COc1ccccc1N1CCC(N2CCN(CC(C)(C)C)C(CCO)C2)CC1", "note": "(centres undefined)", "activity change, negative = inhibition": "-20% (inactive)"}, {"smiles": "O=C(Nc1cccc(Cc2ccccc2)c1)Nc1ccc2nc([C@@H]3O[C@H](CO)[C@@H](O)[C@H](O)[C@H]3O)[nH]c2c1", "activity change, negative = inhibition": "4.05% (inactive)"}, {"smiles": "CCN(Cc1cc2cc(C)ccc2[nH]c1=O)S(=O)(=O)c1ccccc1", "activity change, negative = inhibition": "0% (inactive)"}, {"smiles": "Nc1ncnc2c1ncn2[C@@H]1O[C@H](CNC(=O)[C@H](N)Cc2cccnc2)[C@@H](O)[C@H]1O", "activity change, negative = inhibition": "21.7% (inactive)"}, {"smiles": "CCc1nc2ccc(C(=O)N(C)CCN(C)C)cn2c1N(CC)CCOC", "activity change, negative = inhibition": "21.2% (inactive)"}, {"smiles": "FC(F)(F)c1cccc(Cc2noc(CN3CCC(N4CCCCC4)CC3)n2)c1", "Potency": "5.62 µM (active)"}, {"smiles": "CCCC(=O)N1CCC1(C)C(=O)Nc1ccc(-n2cncn2)cc1", "note": "(centres undefined)", "activity change, negative = inhibition": "14.1% (inactive)"}, {"smiles": "c1ccc(CCc2nc(-c3ccncc3)no2)cc1", "activity change, negative = inhibition": "2.26% (inactive)"}, {"smiles": "Cc1c(C)n(Cc2ccc(Cl)cc2)c2ccc(C(=O)NCCc3ccc(S(N)(=O)=O)cc3)cc12", "activity change, negative = inhibition": "-12.1% (inactive)"}, {"smiles": "CCCc1c(-c2ccccc2F)ncn1Cc1ccccc1OC", "activity change, negative = inhibition": "-29.9% (inactive)"}, {"smiles": "O=C1NC[C@H](CCCCN2CCN(CCc3ccccc3)C(=O)C2=O)N(CC2CCCCC2)C1=O", "activity change, negative = inhibition": "5.24% (inactive)"}, {"smiles": "O=C(NNc1cc(Cl)cc(Cl)c1)c1c(F)cccc1Cl", "Potency": "10 µM (active)"}, {"smiles": "CC1=C(C(=O)Nc2cccc(C(=O)NCC(C)c3ccccc3)c2)SCCO1", "note": "(centres undefined)", "activity change, negative = inhibition": "-20.5% (inactive)"}, {"smiles": "Cc1c(NC(=O)CSc2nnc(-c3cccnc3)n2N)c(=O)n(-c2ccccc2)n1C", "activity change, negative = inhibition": "2.18% (inactive)"}, {"smiles": "O=C1c2ccccc2C(=O)C1c1ccccc1F", "activity change, negative = inhibition": "12.5% (inactive)"}, {"smiles": "Cc1cccc(NS(=O)(=O)c2ccc(C)c(C(=O)NCc3cccnc3)c2)c1", "activity change, negative = inhibition": "-16.4% (inactive)"}, {"smiles": "COc1ccc(S(=O)(=O)N2CCC(C(=O)NCCC(=O)NCCc3cccc(F)c3)CC2)cc1", "activity change, negative = inhibition": "3.25% (inactive)"}, {"smiles": "COc1cc(C2CC(=O)c3cnc(NC(C)=O)nc3C2)cc(OC)c1OC", "note": "(centres undefined)", "activity change, negative = inhibition": "30.8% (inactive)"}, {"smiles": "COc1cc(NC(=O)C2=C(C)OCCS2)c(Cl)cc1C(=O)NCCCN1CCCC(C)C1", "note": "(centres undefined)", "activity change, negative = inhibition": "16.6% (inactive)"}, {"smiles": "COc1cc(C=C(OC(C)=O)c2ccc3c(c2)OCO3)cc(OC)c1OC", "activity change, negative = inhibition": "15.3% (inactive)"}, {"smiles": "C[C@@H]1CN([C@H](C)CO)C(=O)CCCn2nncc2CO[C@@H]1CN(C)S(=O)(=O)c1cccc(C#N)c1", "activity change, negative = inhibition": "1.58% (inactive)"}, {"smiles": "CCCOc1ccc(NC(=O)CC2C(=O)N(C)C(=S)N2Cc2ccc3c(c2)OCO3)cc1", "note": "(centres undefined)", "Potency": "10 µM (active)"}, {"smiles": "COc1ccc(C(=O)OCC(=O)N2CC(=O)Nc3ccccc32)cc1Br", "activity change, negative = inhibition": "17.7% (inactive)"}, {"smiles": "CCc1nc2c(OCCOc3ccccc3)cccn2c1N(C)C(=O)c1ccc(OC)cc1", "activity change, negative = inhibition": "10.8% (inactive)"}, {"smiles": "CC(OC(=O)c1cccc(S(=O)(=O)N2CCOCC2)c1)C(=O)NCC1CCCCC1", "note": "(centres undefined)", "activity change, negative = inhibition": "-10.6% (inactive)"}, {"smiles": "COc1cc(OC)cc(C(=O)NC2CCN(C(=O)N3c4ccccc4Sc4ccccc43)CC2)c1", "Potency": "10 µM (active)"}, {"smiles": "O=C(NCc1ccccc1)c1ccc(S(=O)(=O)Nc2cccc(C(F)(F)F)c2)cc1", "Potency": "10 µM (active)"}, {"smiles": "CNc1cncc(-c2cccc(C(=O)N3CCOCC3)c2)n1", "activity change, negative = inhibition": "2.33% (inactive)"}, {"smiles": "C[C@H]1Cn2cnc(C(=O)N[C@H](C)c3ccccc3)c2C(=O)N1", "activity change, negative = inhibition": "8.44% (inactive)"}, {"smiles": "COCCNc1ncnc2c1ncn2[C@H]1CN(CCN2CCOCC2)C[C@@H](CO)O1", "activity change, negative = inhibition": "17.3% (inactive)"}, {"smiles": "CCn1c(C(O)c2cc(OC)ccc2OC)nc2ccccc21", "note": "(centres undefined)", "activity change, negative = inhibition": "-3.45% (inactive)"}, {"smiles": "CC(C)n1cnc2c(Nc3cccc(Cl)c3)nc(N(CCO)CCCO)nc21", "Potency": "10 µM (active)"}, {"smiles": "CN1c2ccc([N+](=O)[O-])cc2C(C)(C)C12C=Cc1cc(C(=O)O)ccc1O2", "note": "(centres undefined)", "activity change, negative = inhibition": "0.491% (inactive)"}, {"smiles": "COCCNc1nc(Nc2ccccc2Cl)c2sc(-c3ccccc3)cc2n1", "activity change, negative = inhibition": "1.32% (inactive)"}, {"smiles": "Cc1ccc(OCC(O)CN2CCN(CC(O)COc3ccc(C)cc3Cl)CC2)c(Cl)c1", "note": "(centres undefined)", "activity change, negative = inhibition": "3.12% (inactive)"}, {"smiles": "CC1(C(=O)NS(=O)(=O)Cc2cccc(Cl)c2)CCN1C(=O)Cc1ccc(Cl)cc1Cl", "note": "(centres undefined)", "activity change, negative = inhibition": "-14% (inactive)"}]}]}
